From PubChem
Only some compounds are listed: those with a hit (about 10% of all), similar ones and a draw of the others.
KB-V1 MDR tox = qHTS assay for MDR1-selective chemotherapeutics: Primary screen using the drug-selected MDR subline cells KB-V1. AID 1347076, 2019. Potency, µM (top dose mostly 46.1 µM), usual class: cytotoxic. KB-V1 MDR cells viability, CellTiter-Glo, 72 h. 400,000 tested, 3.4% active; also: % is scaled to controls: 0 for no effect and ±100 for the full control effect; nearly all actives have a fitted effect of over 60% in size
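Compound-treated KB-V1 multidrug-resistant cells, 72 h, 37 degrees C; viability by CellTiter-Glo. Fitted qHTS curves give the values.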
RORg inh = qHTS for inhibitors of ROR gamma transcriptional activity. Nuclear receptor ROR-gamma (Mus musculus), P51450. Drosophila S2 Gal4-RORgamma UAS-luciferase reporter, 20 h. Potency, µM (highest dose often 53.6 µM), for the others: at the top dose activity change, negative = inhibition, most hits filed as inhibitors. 310,000 tested, 5.4% active. AID 2551, 2010; also: % is scaled to controls: 0 for no effect and ±100 for the full control effect; nearly all actives have a fitted effect of over 60% in size
Target sequence (P51450 whole entry, looked up, the tested form may be a part): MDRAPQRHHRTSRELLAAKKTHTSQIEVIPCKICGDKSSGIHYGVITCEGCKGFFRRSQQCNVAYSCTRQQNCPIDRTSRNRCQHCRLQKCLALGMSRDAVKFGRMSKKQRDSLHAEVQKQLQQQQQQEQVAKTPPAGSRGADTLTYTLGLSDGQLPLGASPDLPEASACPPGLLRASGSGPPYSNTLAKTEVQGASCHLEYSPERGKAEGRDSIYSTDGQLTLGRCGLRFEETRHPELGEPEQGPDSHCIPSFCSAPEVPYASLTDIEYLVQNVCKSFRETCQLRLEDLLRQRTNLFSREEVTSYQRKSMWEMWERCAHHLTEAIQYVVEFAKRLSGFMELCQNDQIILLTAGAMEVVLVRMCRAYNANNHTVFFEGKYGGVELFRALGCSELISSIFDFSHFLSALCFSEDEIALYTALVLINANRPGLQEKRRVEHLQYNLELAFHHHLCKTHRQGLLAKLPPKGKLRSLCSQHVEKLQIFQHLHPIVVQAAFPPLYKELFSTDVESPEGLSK
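Luciferase reporter read in Schneider cells carrying Gal4-RORγ (mouse) and UAS-Photinus luciferase; cells given compound 1 h before 700 uM copper sulfate induction, then incubated 20 h at ambient temperature.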
KB-3-1 tox = qHTS assay for MDR1-selective chemotherapeutics: Primary screen using the parental adenocarcinoma cell KB-3-1; KB-3-1 viability, CellTiter-Glo ATP luminescence, 72 h; Potency, µM (top dose mostly 46.1 µM), hits mostly cytotoxic; AID 1347075, 2019; 400,000 tested, 1.4% active; also: % is scaled to controls: 0 for no effect and ±100 for the full control effect; nearly all actives have a fitted effect of over 60% in size
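Parental KB-3-1 adenocarcinoma cells in phenol-red-free DMEM with 10% FBS were pin-treated with compounds at several concentrations, incubated 72 h at 37 °C, and viability read by CellTiter-Glo luminescence; concentration-effect curves were fitted after normalization.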
SW480 rerep = A quantitative high throughput screen for small molecules that induce DNA re-replication in SW480 colon adenocarcinoma cells; 340,000 tested, 1.8% active; AID 624297, 2012; SW480 DNA re-replication, Hoechst DNA content imaging, 48 h; Potency, µM (highest dose often 46.1 µM), without a hit: at the top dose re-replication activation, actives largely listed as activators; also: % of control where 0% means no effect; nearly all actives have a fitted effect of over 55% in size
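DNA re-replication was detected as more nuclei of elevated Hoechst intensity after 48 hr exposure to compound (23 nL pinned per well of 250 cells).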
Gal4-VP16 FLuc = VP16 counterscreen qHTS for inhibitors of ROR gamma transcriptional activity. 310,000 tested, 3.5% active. AID 2546, 2010. Potency, µM (doses to about 53.6 µM), inactives show at the top dose activity, negative = inhibition, most hits filed as inhibitors. Drosophila S2 Gal4-VP16 UAS-luciferase, luminescence, 20 h;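 also: Gal4-VP16 expression switched on by copper sulfate through the metallothionein promoter; % is scaled to controls: 0 for no effect and ±100 for the full control effect; nearly all actives have a fitted effect of over 50% in size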
MCF10A rerep = A quantitative high throughput screen for small molecules that induce DNA re-replication in MCF 10a normal breast cells; MCF 10A DNA re-replication, Hoechst nuclear intensity, 48 h; Potency, µM (highest dose often 46.1 µM), for the others: top-dose activity, positive = re-replication, actives largely listed as activators; 350,000 tested, 2.9% active; AID 624296, 2012; also: % of control where 0% means no effect; nearly all actives have a fitted effect of over 50% in size
Numbers without * were called inactive; i = inactive; ? = inconclusive; nt = no result given; [ ] = remark or other dose. Calls follow the shape of the dose curve; as a rule, active = well fitted curve in the direction sought with a large enough effect; inconclusive = small, poorly fitted or top-dose-only effect, or another doubt; inactive = no such curve, though single readings can be large; an effect the other way counts as inactive or inconclusive. Potency is read from the fitted curve at half-maximal effect.

SMILES | KB-V1 MDR tox | RORg inh | KB-3-1 tox | SW480 rerep | Gal4-VP16 FLuc | MCF10A rerep
S=C(Nc1ccccc1)N1CCN(Cc2ccccc2)CC1 | i | ? | i | ? | ? | -9.1%
CCOc1cc(CNc2ccc3c(c2)OCCO3)cc(Br)c1OCC(N)=O | i | 25.0% | i | 4.1% | -9.1% | 1.6%
CCCNC(=O)C1(C)CCCN(Cc2ccc(C)cc2)C1 (stereo not drawn) | i | nt | i | nt | nt | nt
O=C(Nn1cc(C(=O)Nc2ccc(F)cc2F)c2ccccc2c1=O)c1cnccn1 | ? | 11.2µM* | ? | 37.6% | ? | ?
Cc1nn(C)c2c1c(-c1ccccc1)cc(=O)n2CC(=O)NC(C)c1ccccc1 (stereo not drawn) | i | nt | i | nt | nt | nt
CCn1c(CNc2ccc(Cl)cc2)nnc1SCC(=O)OC1CCCCC1 | i | ? | i | 2.4% | -11.8% | 12.6µM*
CC(C)(C)c1ccc(-c2noc(CCC(=O)NCc3ccco3)n2)cc1 | ? | 0.316µM* | ? | 8.2% | 3.98µM* | ?
CCOC(=O)c1ccc(NC(=S)NCCc2ccc(F)cc2)cc1 | ? | 10µM* | i | ? | ? | 28.4%
Cc1ccc(NC(=O)c2ccc([N+](=O)[O-])s2)cc1S(=O)(=O)N1CCOCC1 | i | nt | 18.4µM* | ? | nt | 0.5%
CCCC1=Nc2cc(C(=O)NCCc3ccc(OCC)cc3)ccc2Sc2ccccc21 | i | nt | ? | nt | nt | nt
CC(=O)Nc1cccc(-c2ccnc3c2CC(C(=O)NCc2ccncc2)O3)c1 (stereo not drawn) | i | nt | ? | nt | nt | nt
C[N+]1(CC(=O)c2ccc(Cl)cc2)CCOCC1 | i | nt | i | nt | nt | nt
COc1cc(/C=N/N2C(=O)C3C4c5ccccc5C(c5ccccc54)C3C2=O)ccc1O (stereo not drawn) | 10.3µM* | 32.9% | i | -1.9% | ? | 0.4%
COc1cc(CN(C)C)cc(C=O)c1O | i | -5.5% | i | 1.7% | -7.2% | ?
COC(=O)c1c(NC(=O)c2c(-c3ccccc3Cl)noc2C)sc2c1CCC2 | ? | 6.2% | i | 3.8% | 4.7% | 14.5%
Cc1ccc(S(=O)(=O)Nc2ccc(C(=O)Nc3ccncc3)cc2)cc1 | i | 35.3% | i | 3.26µM* | -10.7% | 15.3%
Cc1csc2ncnc(NCCc3ccccn3)c12 | i | -5.9% | ? | ? | 10µM* | -0.8%
Cc1cc2ncn(-c3ncnc4scc(-c5ccccc5)c34)c2cc1C | 4.11µM* | 5.62µM* | i | -1.1% | -25.0% | 23.6%
CCn1c(/C(C#N)=C/c2ccccc2Cl)nc2ccccc21 | i | nt | i | nt | nt | nt
Cc1nnc(NC(=O)c2c(-c3ccccc3Cl)noc2C)s1 | i | ? | i | -3.4% | -12.4% | -0.9%
Cc1ccsc1/C=C1\Oc2cc(OCC(=O)c3ccccc3)ccc2C1=O | i | 15.8µM* | i | -51.2% | ? | ?
CC(C)(C)c1ccc(C(=O)c2c[nH]c(C(=O)NCCCN3CCOCC3)c2)cc1 | 18.4µM* | -4.5% | i | 8.0% | 2.5% | ?
Cc1cccc(N=c2oc3cc(O)ccc3cc2C(N)=O)c1 | ? | 11.2µM* | i | ? | 14.1µM* | ?
COc1ccc(/C=C/C(=O)NC(=S)N2CCSCC2)cc1 | i | 3.55µM* | i | 7.7% | 12.6µM* | 3.2%
CCOc1ccc(Br)cc1CNCCSc1nnnn1-c1ccccc1 | i | nt | i | nt | nt | nt
SMILES | KB-V1 MDR tox | RORg inh | KB-3-1 tox | SW480 rerep | Gal4-VP16 FLuc | MCF10A rerep
CCn1c(C)nnc1SCC(=O)Nc1ccc(N2CCOCC2)cc1 | i | nt | i | -5.8% | nt | -3.9%
COc1ccc(-n2cc(-c3ccccc3)[nH]c2=S)cc1 | i | 2.24µM* | i | -6.7% | 3.55µM* | -1.3%
CN(C)c1ccc(-c2sc(Nc3ccccc3)n[n+]2-c2ccc(F)cc2)cc1 | ? | 14.1µM* | i | -3.9% | 3.0% | 4.0%
O=C(NCCc1ccccc1)c1sc2ncccc2c1-n1cccc1 | i | nt | ? | nt | nt | nt
c1ccc2nc(N3CCCC3)c(N3CCCCC3)nc2c1 | i | nt | i | 0.3% | nt | 20.6µM*
Cc1ccc(/C=N/Nc2ccc(C(=O)O)cc2)o1 | i | 0.316µM* | i | ? | 0.398µM* | -3.6%
CC(C)(C)C1CCc2onc(C(=O)Nc3ccc4c(c3)OCO4)c2C1 (stereo not drawn) | i | -29.8% | i | -15.5% | -20.8% | ?
CCCN(CCC)C[C@@H]1CCCCN1CCNC(=O)N1c2ccccc2C(=O)Nc2cccnc21 | nt | -25.1% | nt | nt | 0.1% | nt
COc1ccc(N2C(=O)c3ccccc3C2=O)cc1 | i | 14.4% | i | -1.1% | 5.0% | 10.9%
Nc1nc(SCC(=O)O)c2[nH]cnc2n1 | i | nt | ? | nt | nt | nt
COC(=O)CSC1=C(C#N)C(c2ccc(C)cc2)C2=C(CCCC2=O)N1 (stereo not drawn) | i | ? | i | -0.1% | 1.1% | 28.0%
CCCNC(=O)c1c(NC(=O)c2ccccc2F)sc2c1CCCCC2 | i | nt | i | nt | nt | nt
N#Cc1ccccc1OCCCN1CCC(C(O)(c2ccccc2)c2ccccc2)CC1 | 23.1µM* | nt | ? | nt | nt | nt
CCOC(=O)c1sc(NC(=O)c2cccnc2)c(C#N)c1C | i | 34.0% | i | -1.8%[9.22 µM] | -7.5% | -1.3%
C=CCNC(=S)Nc1cccc(NC(=S)NCC=C)c1 | i | 7.94µM* | i | -5.2% | ? | 6.0%
N#CCCCSc1nnnn1-c1cc(C(F)(F)F)cc(C(F)(F)F)c1 | nt | 11.0% | nt | nt | -16.3% | nt
N#Cc1c(-c2ccc(F)cc2)cc(-c2cccs2)nc1SCC(=O)O | i | 6.0% | i | ? | 0.5% | 23.1µM*
Cc1cc(C(=O)CN2C(=O)C(=O)N(Cc3ccccc3)C2=O)c(C)n1-c1ccccc1F | i | ? | i | 8.9% | 3.9% | ?
Cc1nc2ccccn2c1C(=O)N/N=C/c1ccc2c(c1)OCO2 | 18.4µM* | -11.8% | ? | ? | -3.1% | ?
Cc1noc(C)c1C(=O)N1CCC1(C)C(=O)NS(=O)(=O)c1ccc(F)cc1F (stereo not drawn) | i | nt | i | nt | nt | nt
CCC(C(=O)NCCc1ccc(C)cc1)n1nc(C)c2c(C)n(-c3ccccc3)nc2c1=O (stereo not drawn) | i | ? | i | ? | ? | -1.8%
CCOc1cc(C)c(C(C)C)cc1S(=O)(=O)NCc1ccccn1 | 9.2µM* | 10µM* | i | 0.8% | 10.6% | 9.4%
CC(C)(C)c1ccc(C(=O)Nc2ccc(C(=O)NCc3cccnc3)cc2)cc1 | i | ? | i | ? | 28.2µM* | 26.6%
O=C(N/N=C/c1cn(-c2cccs2)nc1-c1ccccc1)c1ccccc1Cl | i | 3.55µM* | i | -1.9% | 7.94µM* | ?
